Inconclusive results are not listed. Active and inactive are the calls of the source. The call rests on the fitted dose curve; in most records, active means well fitted curve in the direction sought with a large enough effect; inconclusive means small, poorly fitted or top-dose-only effect, or another doubt; inactive means no such curve, though single readings can be large or run the other way.

Thioredoxin reductase 1, cytoplasmic (Rattus norvegicus), sequence (O89049 whole entry, looked up): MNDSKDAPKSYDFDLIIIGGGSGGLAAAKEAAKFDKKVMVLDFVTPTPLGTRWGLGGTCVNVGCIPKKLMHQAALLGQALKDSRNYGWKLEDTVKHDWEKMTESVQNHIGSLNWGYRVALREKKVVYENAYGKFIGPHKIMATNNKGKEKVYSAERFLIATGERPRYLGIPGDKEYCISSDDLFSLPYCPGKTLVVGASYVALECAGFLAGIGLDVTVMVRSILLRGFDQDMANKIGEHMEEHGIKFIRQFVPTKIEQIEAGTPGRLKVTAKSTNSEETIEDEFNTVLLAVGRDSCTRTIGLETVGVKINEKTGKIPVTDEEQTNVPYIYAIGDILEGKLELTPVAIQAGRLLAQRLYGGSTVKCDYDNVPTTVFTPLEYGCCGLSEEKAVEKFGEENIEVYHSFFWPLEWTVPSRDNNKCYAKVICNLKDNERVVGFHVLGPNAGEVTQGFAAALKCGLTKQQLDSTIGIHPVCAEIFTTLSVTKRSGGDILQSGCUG

The test deals with Thioredoxin reductase 1, cytoplasmic (Rattus norvegicus) (UniProt O89049). In words: qHTS Assay for Substrates of Mammalian Selenoprotein Thioredoxin Reductase 1 (TrxR1) (AID 488772).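 Further: a drop in NADPH fluorescence below the no-compound background marks a TrxR1 substrate.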 The following applies: purified TrxR1, NADPH consumption substrate assay; series mostly up to 57.1 µM. From the text:
The selenoprotein thioredoxin reductase (TrxR; EC 1.8.1.9) is a FAD containing homodimeric pyridine nucleotide-disulfide oxidoreductase with many cellular roles. Together with NADPH and its prime substrate thioredoxin (Trx), the enzyme forms the core of the Trx system. The mammalian Trx system exerts a wide spectrum of functions including redox regulation, antioxidant defense, regulation of transcription factors as well as support of cell growth and replication. Many of these functions involve the reduction of Trx, which may subsequently reduce a number of different substrates including ribonucleotide reductase, peroxiredoxins or NFkB. Mammalian TrxR itself also has a broad substrate specificity, reducing both protein and non-protein substrates, including low molecular weight compounds such as dehydroascorbate, lipoic acid, ubiquinone, and juglone. In addition, several drugs in clinical use for anticancer treatment are indeed known to target TrxR1.
This BioAssay is a validation of an NADPH fluorescence-based, dual-purpose qHTS rTrxR1 assay designed to find potential inhibitors and substrates of rTrxR1. For this particular BioAssay, actives are potential substrates. See related BioAssay for inhibitors data deposition.
Assay protocol: 2 uL of reagents (buffer in column 4 as negative control and 90 nM rTrxR1 in columns 1-3 and 5-48) were dispensed into Greiner black solid-bottom 1,536-well assay plates, followed by 1 uL of NADPH (400 uM final concentration) to each well. The plates were centrifuged at 1000 rpm for 15 seconds and subsequently incubated for 5 min at room temperature (~22 deg C) to allow for rTrxR1 reduction. Compounds (23 nL) were then transferred via Kalypsys pin tool equipped with 1536-pin array (10 nL slotted pins, V&P Scientific, San Diego, CA). In addition, a duplicate 2-fold serial dilution of the control compounds auranofin, a known gold-based TrxR1 inhibitor, and juglone (5-hydroxy-1,4-naphthoquinone), a natural TrxR1 substrate, were pin-transferred to columns 2 and 3, respectively. After incubation for 15 min at room temperature (~22 deg C), 1 uL of selenite (400 uM final concentration) were dispensed to each well. The plate was immediately transferred to a ViewLux high-throughput CCD imager (PerkinElmer), wherein kinetic measurements of NADPH fluorescence (Ex 340 nm, Em 450 nm) were acquired (8 minute kinetic read, see Table 1). Read 1 was utilized to assess the capacity of a compound to serve as an rTrxR1 substrate, i.e. a decrease in NADPH fluorescence compared to the no-compound background is an indication of a substrate behavior for that particular compound. For inhibitory activity of a compound, delta values, computed as the difference in fluorescence intensity between the first and last reads of an 8-minute time kinetic window, were used. All reagents were diluted in an assay buffer consisting of 50 mM Tris-HCl, pH 7.5, 2 mM EDTA, and 0.01% Tween-20.
Throughout the screen, reagent bottle and all liquid lines were made light-tight to minimize reagent degradation. All screening operations were performed on a fully integrated robotic system (Kalypsys, San Diego, CA) containing one RX-130 and two RX-90 anthropomorphic robotic arms (Staubli, Duncan, SC). Library plates were screened starting from the lowest and proceeding to the highest concentration, and a 'double-pinning' step of the highest concentration was required to access higher concentrations of compounds. Vehicle-only plates, with DMSO being pin-transferred to the columns 5-48, were inserted uniformly at the beginning and the end of each library in order to monitor and record any shifts in the background, which can be affected by reagent dispensers or loss in enzyme activity over time. Screening data were corrected, normalized, and concentration-effect relationships were derived by using publicly-available curve fitting algorithms developed in-house (http://ncgc.nih.gov/pub/openhts).
(In general: Quantitative high-throughput screening tests each substance at several concentrations.)
Take `CN(C)CCCN1c2ccccc2Sc2ccc(C(F)(F)F)cc21`: the outcome was inactive.

In the case of `CCCC(C(=O)OCCN(CC)CC)(c1ccccc1)c1ccccc1`, the compound was classed as inactive.

On to `CN1C(=O)CC[C@H]1c1cccnc1`, for which the call was inactive.

For the compound `OCCN1CCN(CC/C=C2/c3ccccc3Sc3ccc(C(F)(F)F)cc32)CC1`, the result was inactive.

Regarding `CC(=O)Oc1cc(C(C)C)c(OCCN(C)C)cc1C`, the call was inactive.

Consider `CO[C@@]1(NC(=O)CSCC#N)C(=O)N2C(C(=O)O)=C(CSc3nnnn3C)CS[C@@H]21`, for which the call was inactive.

For `CNCCCN1c2ccccc2CCc2ccccc21`, the compound was classed as inactive.

As for `CC(C)(C)NCC(O)c1cc(O)cc(O)c1` (stereo not given), the compound was classed as inactive.

`NC(N)=NC(=O)Cc1c(Cl)cccc1Cl`: the call was inactive.

Consider `C(=C\c1ccccc1)/CN1CCN(C(c2ccccc2)c2ccccc2)CC1`, for which the compound was called inactive.

Turning to `COc1ccc([C@@H]2Sc3ccccc3N(CCN(C)C)C(=O)[C@@H]2OC(C)=O)cc1`, the compound was classed as inactive.

`CCCN(CCC)CCc1cccc2c1CC(=O)N2`: the compound was classed as inactive.

Consider `C[C@]12CCC(=O)C=C1CC[C@@H]1[C@@H]2C(=O)C[C@@]2(C)[C@H]1CC[C@]2(O)C(=O)CO`, for which the result was inactive.

For the compound `CCc1c(C)[nH]c2c1C(=O)C(CN1CCOCC1)CC2` (stereo not given), the compound was classed as inactive.

Consider `CN=C(NC#N)NCCSCc1nc[nH]c1C`, for which the result was inactive.

Consider `Cc1ccc(=O)n(-c2ccccc2)c1`, for which the outcome was inactive.

On to `C[N+](C)(C)CCOC(N)=O`, for which the compound was called inactive.

Regarding `CN(C(=O)CCCOc1ccc2[nH]c(=O)ccc2c1)C1CCCCC1`, the result was inactive.

`CCCN(CCC)C(=O)C(CCC(=O)O)NC(=O)c1ccccc1` (stereo not given): the compound was classed as inactive.

With `CCN(Cc1ccncc1)C(=O)C(CO)c1ccccc1` (stereo not given), the result was inactive.

With `C[C@]12C=CC(=O)C=C1CC[C@H]1[C@@H]3C[C@@H](O)[C@](O)(C(=O)CO)[C@@]3(C)C[C@H](O)[C@@]12F`, the outcome was inactive.

For the compound `COc1ccc(CN(CCN(C)C)c2ccccn2)cc1`, the outcome was inactive.

Turning to `CC(=O)OC(C)C[N+](C)(C)C` (stereo not given), the outcome was inactive.

As for `O=C(O)CN(CCN(CC(=O)O)CC(=O)O)CCN(CC(=O)O)CC(=O)O`, the compound was called inactive.

Consider `NCCCNCCSP(=O)(O)O`, for which the compound was classed as inactive.

For the compound `CCc1cccc(N(C)C(N)=Nc2cccc3ccccc23)c1`, the result was inactive.

On to `COC(=O)[C@H]1[C@H]2C[C@@H]3c4[nH]c5cc(OC)ccc5c4CCN3C[C@H]2C[C@@H](OC(=O)c2cc(OC)c(OC)c(OC)c2)[C@@H]1OC`, for which the outcome was inactive.

Turning to `COc1cc(Cc2cnc(N)nc2N)cc(OC)c1OC`, the outcome was inactive.

As for `CCOC(=O)c1cnc2c(cnn2CC)c1NN=C(C)C`, the outcome was inactive.

On to `Cc1cc(C)c(/C=C2\C(=O)Nc3ccccc32)[nH]1`, for which the call was inactive.

For the compound `CN/C(=C\[N+](=O)[O-])NCCSCc1ccc(CN(C)C)o1`, the call was inactive.

With `CCO/C([O-])=N/c1c[n+](N2CCOCC2)no1`, the compound was called inactive.

Regarding `CC(C)NNC(=O)c1ccncc1`, the compound was called inactive.

For `CC(C)[N+](C)(CCOC(=O)C1c2ccccc2Oc2ccccc21)C(C)C`, the outcome was inactive.

Turning to `CC(N=C(NC#N)Nc1ccncc1)C(C)(C)C` (stereo not given), the compound was called inactive.

For the compound `O=C(O)CP(=O)(O)O`, the outcome was inactive.

Take `COc1cc2c(cc1OC)-c1cc(=Nc3c(C)cc(C)cc3C)n(C)c(=O)n1CC2`: the call was inactive.

Consider `O=c1[nH]c(=O)n([C@H]2C[C@H](O)[C@@H](CO)O2)cc1Br`, for which the compound was classed as inactive.

Consider `C[C@@H](O)[C@H]1C(=O)N2C(C(=O)O)=C(SCCN=CN)C[C@H]12`, for which the outcome was inactive.

Take `CCCCNC(=O)NS(=O)(=O)c1ccc(C)cc1`: the call was inactive.

The values above are taken from PubChem BioAssay (NCATS).
